Source: PubChem BioAssay (NCATS)
Where “and” joins values, the source holds several entries; their conditions need not be identical. Equal values may be shown once. Unmarked numbers belong to inactive results. Records with an inconclusive call do not appear. Calls of active or inactive are those of the source. Unless noted, calls follow the shape of the dose curve; as a rule, active = well fitted curve in the direction sought with a large enough effect in the repeat runs; inconclusive = weak or mixed curves; inactive = no such curve, though single readings can be large; an effect the other way counts as inactive or inconclusive. Peptide text beside a SMILES is read from it.

Tested on: not listed separately
Test: qHTS assay for small molecule agonists of the antioxidant response element (ARE) signaling pathway measured by Nrf2-dependant transcriptional activity - cell viability counter screen (AID 720653); also: potency is read from the fitted curve at half-maximal effect; as to max response: % is scaled to controls: 0 for no effect and ±100 for the full control effect
Conditions: ARE-bla HepG2 viability, CellTiter-Glo ATP luminescence, 16 h; max response: hits give low values
How it was run: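 ARE-bla HepG2 cells (2,000/well) rested 5 hrs at 37C/5% CO2, then exposed to compounds in DMSO for 16 hrs. Viability was read in the same wells as intracellular ATP by luminescence, 30 min at room temperature after reagent addition.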
In the case of `Nc1nc(Cl)nc2c1ncn2[C@H]1C[C@H](O)[C@@H](CO)O1`, the max response is reported as -12.8%.
Work on `Nc1ccc(S(N)(=O)=O)cc1` yielded a max response of 0.534%.
`CNC[C@H](O)c1ccc(O)c(O)c1` showed a max response of 4.44%.
With `CC(=O)Nc1ccc(O)cc1` the max response was -1.61% and -10.9%.
In the case of `COC(=O)[C@H](Cc1ccccc1)NC(=O)[C@@H](N)CC(=O)O` (H-Asp-Phe-OMe), the max response is reported as -13.7% and 2.98%.
Work on `CC(=O)N1CCN(c2ccc(OC[C@H]3CO[C@](Cn4ccnc4)(c4ccc(Cl)cc4Cl)O3)cc2)CC1` yielded a max response of -20.7%.
With `CS(=O)(=O)OCCCCOS(C)(=O)=O` the max response was -5.06% and -4.65% and 2.24%.
In the case of `Cc1ccc(C)c(OCCCC(C)(C)C(=O)O)c1`, the max response is reported as -1.19% and -0.256%.
For `CCc1nc(N)nc(N)c1-c1ccc(Cl)cc1`, the Potency was 11.2 µM (active).
For `COc1c2occc2cc2ccc(=O)oc12`, the max response was -6.22% and 0.264%.
With `N[C@@H](Cc1cc(I)c(Oc2cc(I)c(O)c(I)c2)c(I)c1)C(=O)O` the max response was -2.98%.
With `NS(=O)(=O)c1cc(C(=O)O)c(NCc2ccco2)cc1Cl` the max response was 0.113% and -9.05%.
In the case of `CCCc1cc(=O)[nH]c(=S)[nH]1`, the max response is reported as -7.93% and 7.26%.
Work on `CC1(C)NC(=O)N(c2ccc([N+](=O)[O-])c(C(F)(F)F)c2)C1=O` yielded a max response of -27.8%.
Compound `O=c1c(O)c(-c2ccc(O)cc2O)oc2cc(O)cc(O)c12` has a max response of 6.53%.
For `c1ccc2[nH]c(-c3cscn3)nc2c1`, the max response was -11.8% and -19.5%.
In the case of `CCCCC(CC)COC(=O)C(C#N)=C(c1ccccc1)c1ccccc1` (centres undefined), the max response is reported as -8.35%.
With `CN(C)c1ccc2nc3ccc(=[N+](C)C)cc-3sc2c1` the Potency was 10 µM (active).
Work on `COc1cc(OC)c(C(=O)CCCN2CCCC2)c(OC)c1` yielded a max response of -3.27%.

Molecular target: Hexokinase-4 (Homo sapiens) + Glucokinase regulatory protein (Homo sapiens) (UniProt P35557+Q14397)
Sequence (P35557 whole entry, looked up): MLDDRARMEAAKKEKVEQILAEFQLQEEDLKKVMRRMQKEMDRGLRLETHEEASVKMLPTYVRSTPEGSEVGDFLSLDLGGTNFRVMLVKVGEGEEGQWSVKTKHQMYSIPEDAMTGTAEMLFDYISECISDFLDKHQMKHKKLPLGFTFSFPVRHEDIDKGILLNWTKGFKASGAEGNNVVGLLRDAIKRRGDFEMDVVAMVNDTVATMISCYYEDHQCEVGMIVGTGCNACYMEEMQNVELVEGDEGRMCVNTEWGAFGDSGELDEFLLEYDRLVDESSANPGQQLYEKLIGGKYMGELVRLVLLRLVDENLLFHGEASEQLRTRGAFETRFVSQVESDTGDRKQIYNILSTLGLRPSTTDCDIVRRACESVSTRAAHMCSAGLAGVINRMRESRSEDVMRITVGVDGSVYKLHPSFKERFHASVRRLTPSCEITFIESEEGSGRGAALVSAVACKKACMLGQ
Sequence (Q14397 whole entry, looked up): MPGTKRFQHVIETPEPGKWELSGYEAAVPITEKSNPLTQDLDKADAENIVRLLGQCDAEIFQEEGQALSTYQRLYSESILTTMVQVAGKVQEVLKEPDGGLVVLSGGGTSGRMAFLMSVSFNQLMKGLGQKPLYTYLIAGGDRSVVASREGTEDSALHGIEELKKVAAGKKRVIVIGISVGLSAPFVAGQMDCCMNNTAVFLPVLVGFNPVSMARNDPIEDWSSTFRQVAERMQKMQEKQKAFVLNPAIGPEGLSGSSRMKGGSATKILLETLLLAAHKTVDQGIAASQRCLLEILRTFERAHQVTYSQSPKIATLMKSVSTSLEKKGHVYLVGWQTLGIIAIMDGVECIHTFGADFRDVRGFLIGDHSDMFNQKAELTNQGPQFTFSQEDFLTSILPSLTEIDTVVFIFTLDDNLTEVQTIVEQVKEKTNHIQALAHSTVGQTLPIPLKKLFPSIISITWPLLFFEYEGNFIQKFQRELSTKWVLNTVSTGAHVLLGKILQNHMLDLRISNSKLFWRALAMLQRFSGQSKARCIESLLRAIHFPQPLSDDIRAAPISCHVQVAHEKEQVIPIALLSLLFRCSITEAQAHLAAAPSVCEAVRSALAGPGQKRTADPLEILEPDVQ
Test: qHTS assay for inhibitors of recombinant human GCK-GKRP interaction: HTRF assay (AID 743207; active = well fitted curve in the direction sought with a large enough effect; an effect the other way counts as inactive or inconclusive;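 also: 0% = DMSO with GCK present and -100% = DMSO wells lacking GCK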)
Conditions: recombinant GCK-GKRP HTRF binding, 60 min, with sorbitol-6-phosphate; series mostly up to 57.5 µM
How it was run: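 HTRF read-out (ex 320 nm; 615/665 nm emission) after 60 min RT equilibration of 5 nM GST-GCK, 5 nM FLAG-GKRP, 2 uM S6P, compound and anti-FLAG/anti-GST detection antibodies; signal normalized between DMSO wells with and without GCK.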
In the case of `CNC[C@H](O)c1ccc(O)c(O)c1`, the outcome is reported as “inactive”.
For `CC(C)c1ccc2c(c1)c(SC(C)(C)C)c(CC(C)(C)C(=O)O)n2Cc1ccc(Cl)cc1`, the outcome was “inactive”.
For `Cc1cc(O)c2c(c1)C(=O)c1cc(O)cc(O)c1C2=O`, the outcome was “inactive”.
With `CC(=O)N1CCN(c2ccc(OC[C@H]3CO[C@](Cn4ccnc4)(c4ccc(Cl)cc4Cl)O3)cc2)CC1` the outcome was “inactive”.
With `CCOC(=O)C(C)Oc1cccc2c(=O)n(CC(=O)Nc3ccc4c(c3)OCCO4)ccc12` (centres undefined) the outcome was “inactive”.
In the case of `Oc1ccc(-c2nc(-c3ccc(F)cc3)c(-c3ccncc3)[nH]2)cc1`, the outcome is reported as “inactive”.
In the case of `CC1(C)NC(=O)N(c2ccc([N+](=O)[O-])c(C(F)(F)F)c2)C1=O`, the outcome is reported as “inactive”.
In the case of `C[C@@H](N)C1CCC(C(=O)Nc2ccncc2)CC1` (some centres undefined), the outcome is reported as “inactive”.
For `O=Nc1c(-c2c(O)[nH]c3cc(Br)ccc23)[nH]c2ccccc12`, the outcome was “inactive”.
With `Cc1cccc(C#Cc2ccccc2)n1` the outcome was “inactive”.
